Screening results: PubChem, The Scripps Research Institute Molecular Screening Center
The list is not random: actives were taken first. Their share in the collection is about 3.4%.
GPR151 activ = activators of human GPR151, primary screen, cell-based, PathHunter beta-arrestin, luminescence. PathHunter beta-arrestin GPR151 cells. activation, % at 11.2 µM. 650,000 tested, 1% active. AID 1508602, 2020; in the data active means activation above about 4.9%;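 further: 0% = median of compound wells and 100% = cells with positive control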
FBW7 act = FBW7 E3 ligase activators, primary screen, biochemical, AlphaScreen, human; F-box/WD repeat-containing protein 7 (Homo sapiens), Q969H0; AlphaScreen FBW7–phospho-cyclin E peptide binding, activator screen; normalized activity (activation), % at 26.1 µM; 650,000 tested, 0.13% active; in the data active means normalized activity above about 1.9%;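 further: purified mutant Fbw7 with reduced substrate affinity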
MITF primary = MITF inhibitors, primary screen, biochemical, AlphaScreen, human; Microphthalmia-associated transcription factor (Homo sapiens), O75030; inhibition, % at 2.6 µM; AlphaScreen MITF homodimerization, bead proximity signal; 650,000 tested, 0.91% active; in the data active means inhibition above about 50%;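 further: 0% = vehicle wells with protein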
TEAD-YAP block = TEAD-YAP interaction inhibition, primary screen, TEAD-YAP interaction inhibitor project, luminescence, HEK-TIYL cells | 640,000 tested, 1.4% active | inhibition, % at 9.12 µM | AID 1259422, 2018 | TEAD-Gal4/YAP UAS-luciferase luminescence; in the data active means inhibition above about 32%;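 further: 0% = median of test compound wells and 100% = reference inhibitor wells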
GPR151 conf act = GPR151 activators, triplicate retest, confirmation, cell-based, PathHunter beta-arrestin, luminescence | shares compounds with GPR151 activ | GPR151 PathHunter beta-arrestin cells, 90 min; % of EA-reagent control over plate median | activation, % at 11.2 µM | 6,700 tested, under 10 active;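 active means mean percent activation across replicates above the confirmation screen cutoff of 4.91%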
GPR119 counter = GPR119 activators in beta-arrestin cells, counter-screen for GPR151 activator project, cell-based, PathHunter beta-arrestin, luminescence, triplicate | shares compounds with GPR151 activ | 90 min; 0 = compound-well median, 100 = enzyme-acceptor control | activation, % at 11.2 µM | 6,700 tested, 0.3% active | AID 1508611, 2020;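 active means mean percent activation in the counterscreen above 29.09%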;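 further: counterscreen on off-target GPR119 to flag nonselective hits from the GPR151 activator screen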
Target sequence (Q8TDV5 whole entry, looked up): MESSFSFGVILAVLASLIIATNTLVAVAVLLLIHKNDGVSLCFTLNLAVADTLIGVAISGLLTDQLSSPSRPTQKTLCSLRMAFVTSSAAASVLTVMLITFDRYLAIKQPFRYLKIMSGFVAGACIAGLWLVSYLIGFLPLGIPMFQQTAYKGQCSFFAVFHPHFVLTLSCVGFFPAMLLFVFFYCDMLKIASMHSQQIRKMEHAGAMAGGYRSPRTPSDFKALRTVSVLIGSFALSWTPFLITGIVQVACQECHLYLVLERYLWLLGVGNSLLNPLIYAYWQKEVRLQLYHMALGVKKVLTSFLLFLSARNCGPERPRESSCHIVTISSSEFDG
* hit, by the source's call; . = no result given.

SMILES	GPR151 activ	FBW7 act	MITF primary	TEAD-YAP block	GPR151 conf act	GPR119 counter
CC(=O)c1ccc(Oc2ccc(-c3cnc4ccccc4n3)cc2[N+](=O)[O-])cc1	0	0	2	-4	.	.
Cc1ccc(CNC(=O)c2nnc(Cc3cccc(Cl)c3)o2)cc1	7.4*	0	-2	3	0	5
Cc1ccc2c(c1)cc(C)c1nn(CC(=O)NC(C)(C)C)c(=O)n12	-2	2	14	8	.	.
O=C(NCCOc1ccccc1)c1csc(Br)n1	-1	0	11	-41	.	.
Cc1cc(N2C(=O)NC(=O)/C(=C\c3ccccc3OCC#N)C2=O)ccc1Br	5.6*	0	-7	0	1	19
COc1cc2c(cc1OC)CN(CCC(c1ccccc1)c1ccccc1)CC2	-1	0	-3	-6	.	.
O=C(O)C1CC=CCC1C(=O)Nc1cccc2ccccc12 (stereo unspecified)	0	0	12	-5	.	.
Cc1cc(SCc2ccccc2Cl)nc(=O)[nH]1	7.6*	0	-9	-14	0	5
O=C(NCc1ccccc1)c1nnc(Cc2cccc(Cl)c2)o1	0	0	-2	-5	.	.
Cc1ccc(-n2c(C)cc(C=C3C(=O)NC(=O)NC3=O)c2C)cc1	8.6*	0	8	8	0	-5
Cc1ccc(C)c(OCCN2CCNCC2)c1	9.0*	0	35	6	0	2
Nc1cccc(-c2cc(Nc3ccc(Oc4ccccc4)cc3)nc(N)n2)c1	4.9*	0	7	52*	1	-7
Cc1cccc(N2CCN(C(=O)c3ccc4c(c3)NC(=O)c3ccccc3N4)CC2)c1C	2	0	-4	-5	.	.
Clc1ccc(-c2cnn3c(NCCc4ccccn4)ccnc23)cc1	1	0	13	-52	.	.
CC(C)n1cnc2c(NCCN3CCOCC3)nc(Nc3ccc(N4CCOCC4)cc3)nc21	-1	0	-3	-2	.	.
COc1ccccc1C(=O)Nc1cccc2ncccc12	0	0	0	6	.	.
CCOc1ccc(Br)cc1C(=O)N/N=C/c1ccc([N+](=O)[O-])cc1	7.3*	0	2	0	1	-4
Cc1ccc(C(=O)O)cc1N1C(=O)c2ccc(Oc3ccc([N+](=O)[O-])cc3)cc2C1=O	6.8*	0	-11	0	0	2
CCOc1cccc2c1OC(c1ccc(SC)cc1)N1N=C(c3ccc(C)o3)CC21 (stereo unspecified)	1	0	2	-27	.	.
O=C(COc1ccc(Br)cc1)Nc1ncc(Cc2ccc(F)cc2)s1	6.2*	0	5	6	0	11
Cc1c(C(=O)c2ccccc2)oc2ccc(NC(=O)c3cccs3)cc12	-1	0	5	-54	.	.
COc1ccc(Br)cc1CNC1CCCC1	-1	0	31	-10	.	.
O=C(CCC1CCCCC1)Nc1nn[nH]n1	7.7*	0	1	1	1	4
Cc1cc(Nc2c(C)cccc2C)n2ncnc2n1	-1	0	0	-5	.	.
NC(=O)c1ccnc(-c2cccc(N)c2)c1	2	0	4	2	.	.
SMILES	GPR151 activ	FBW7 act	MITF primary	TEAD-YAP block	GPR151 conf act	GPR119 counter
C[n+]1ccccc1/C=C/c1ccc([N+](=O)[O-])cc1	6.6*	0	2	-11	0	1
Cc1cnc(C(=O)N2CCCC(c3nc(C)ncc3-c3ccncc3)C2)cn1 (stereo unspecified)	-1	0	14	-18	.	.
Cc1cc2c(cc1S(=O)(=O)NC1CCCC(C)C1C)OCC(=O)N2 (stereo unspecified)	0	0	-11	-9	.	.
O=C1C(=O)N(c2nncs2)C(c2ccc(Cl)cc2)/C1=C(\O)c1ccc(F)cc1 (stereo unspecified)	-1	0	15	6	.	.
O=C(Nc1cccc([N+](=O)[O-])c1)c1ccc(S(=O)(=O)N2CCCC2)cc1	0	0	2	-1	.	.
CN1CCCc2cc(C(CNC(=O)NC(C)(C)C)N(C)C)ccc21 (stereo unspecified)	-1	0	9	1	.	.
CC1(C)CC(=O)c2sc(NC(=O)COc3ccc(Cl)cc3)nc2C1	6.4*	0	4	8	0	3
COc1ccc(/C=C/C(=O)Nc2sc3c(c2C(=O)NCc2cccnc2)CCCC3)cc1	6.7*	0	6	6	1	-6
CCc1cccc(NC(=O)CCC(=O)Nc2cccc(CC)c2)c1	7.5*	0	14	-3	0	-15
CC(C)N(Cc1nc(-c2ccccc2)no1)C(=O)CCCN1C(=O)c2ccccc2C1=O	11*	0	14	9	0	-4
O=C(NC1CC1)c1cnc(Nc2ccc(C(F)(F)F)cc2)s1	4.9*	0	5	1	1	-1
COc1ccc2cc(/C=N/Nc3ccccn3)c(Cl)nc2c1	12*	1	3	-3	0	-5
CCN(CC(=O)Nc1nc2c(s1)C(=O)CC(C)(C)C2)c1ccccc1	1	0	12	9	.	.
Cc1cnc(Nc2ccc3ncccc3c2)nc1NCCN(C(C)C)C(C)C	5.4*	0	-4	4	1	3
O=C(O)COc1ccc(N2C(=O)c3ccccc3C2=O)cc1	-1	0	16	-2	.	.
O=C(/C=C/c1cccs1)NC(=S)Nc1cc([N+](=O)[O-])ccc1O	5.4*	0	34	-12	0	-7
O=C(Cc1ccccc1Cl)N1CCN(c2ccc(-c3ccc4c(c3)OCO4)nn2)CC1	0	0	-5	6	.	.
CCc1cccc(NC(=O)Cn2cccc2)c1	7.6*	0	5	-7	1	-7
O=c1[nH]c2ccc(S(=O)(=O)NCCO)cc2[nH]1	-1	0	2	3	.	.
CC1(C)CC(=O)C(C=Nc2ccc(NC3=C(C#N)C(=O)CC(C)(C)C3)cc2)=C(O)C1	7.1*	0	16	-1	1	-2
N#C/C(=C\c1ccc[nH]1)C(=O)N1CCc2ccccc2C1	5.3*	0	0	-28	1	9
CCn1c(C)[n+](CCOC(C)=O)c2cc(Cl)c(Cl)cc21	0	0	-1	-6	.	.
